In PubChem BioAssay (EPA / NIEHS):
Inconclusive results are not listed. The source made the active and inactive calls. Rule for the calls: active = hit-call score of the fitted dose curve at least 0.9, where 1 is the maximum; inconclusive = response in the unintended direction; inactive = score below 0.9.

The molecules below were run against Nuclear receptor subfamily 4 group A member 2 (Homo sapiens) (UniProt P43354) (assay: ATG_NURR1_TRANS: Attagene TRANS-FACTORIAL HepG2 Assay for human Nuclear Receptor Related Protein 1 (NURR1) (AID 2282985)). Settings: HepG2 Attagene TRANS reporter, mRNA readout.
Chain of Nuclear receptor subfamily 4 group A member 2 (Homo sapiens) (P43354 whole entry, looked up): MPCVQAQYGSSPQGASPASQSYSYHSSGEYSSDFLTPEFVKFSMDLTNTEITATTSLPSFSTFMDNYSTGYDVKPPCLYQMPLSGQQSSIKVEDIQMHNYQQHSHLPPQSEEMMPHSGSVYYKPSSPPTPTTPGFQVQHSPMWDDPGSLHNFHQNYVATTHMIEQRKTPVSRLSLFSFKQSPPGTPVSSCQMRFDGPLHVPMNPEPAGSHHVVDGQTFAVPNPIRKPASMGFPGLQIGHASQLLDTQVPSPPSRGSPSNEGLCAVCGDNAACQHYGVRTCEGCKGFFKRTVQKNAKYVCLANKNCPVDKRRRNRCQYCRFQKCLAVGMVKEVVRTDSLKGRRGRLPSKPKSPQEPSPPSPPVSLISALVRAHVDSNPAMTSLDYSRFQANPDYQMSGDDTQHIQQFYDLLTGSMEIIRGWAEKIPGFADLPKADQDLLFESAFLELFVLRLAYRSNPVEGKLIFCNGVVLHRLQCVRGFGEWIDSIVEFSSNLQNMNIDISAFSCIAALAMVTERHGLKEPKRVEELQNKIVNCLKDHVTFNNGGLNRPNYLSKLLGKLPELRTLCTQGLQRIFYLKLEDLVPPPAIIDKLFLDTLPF
Procedure: ATG_TRANS is a cell-based, multiplexed-readout assay that uses HepG2, a human liver cell line, with measurements taken at 24 hours after chemical dosing in a 24-well plate.ATG_NURR1_TRANS is one of 30 assay component(s) measured or calculated from the ATG_TRANS assay. It is designed to make measurements of mRNA induction, a form of inducible reporter, as detected with fluorescence intensity signals by Reverse transcription polymerase chain reaction (RT-PCR) and Capillary electrophoresis technology.Data from the assay component ATG_NURR1_TRANS was analyzed into 1 assay endpoint. This assay endpoint, ATG_NURR1_TRANS, was analyzed in the positive analysis fitting direction relative to DMSO as the negative control and baseline of activity. Using a type of inducible reporter, measures of mRNA for gain-of-signal activity can be used to understand the reporter gene at the transcription factor-level as they relate to the gene NR4A2. Furthermore, this assay endpoint can be referred to as a primary readout, because this assay has produced multiple assay endpoints where this one serves a reporter gene function. To generalize the intended target to other relatable targets, this assay endpoint is annotated to the nuclear receptor intended target family, where the subfamily is orphan.
Human liver HepG2 cells are transiently transfected with multiple reporter transcription units (MRTUs) in 6-well plates using FuGene 6 reagent (Roche; 3 ml FuGene/1 mg DNA). The MRTU constructs are regulated by a cis-regulating element (promoter). […] A major difference between the CIS and TRANS system is that in CIS activities of endogenous TFs are measured, whereas the TRANS assay evaluates changes in activities of exogenous, chimeric NR-Gal4 proteins. […] At the end of 24 hour incubation, total RNA was isolated using TriZol reagent (Invitrogen). The isolated RNA is then reverse-transcribed using oligo(dT) primer and Mo-MLV reverse transcriptase (Invitrogen) with DNAse I (Ambion) treatment for 30 min. The one-tenth of the produced cDNA was amplified by PCR using Taq DNA polymerase (Invitrogen) and two reporter sequence-specific primers. The PCR products were fluorescently labeled by primer extension with 6-arboxyfluorescein (6-FAM) 5'-labeled reporter sequence-specific primer (2 min at 95 C, 20 s at 68 C and 10 min at 72 C) and these products were digested with 5U of HpaI (New England Biolabs) for 2h at 37 C. The fragments were purified using Qiaquick PCR columns (Qiagen), analyzed on an ABI 3130xL genetic analyzer (Applied Biosystems) with peak positions identified by using a set of X-rhodamine (ROX)-labeled MapMarker1000 molecular weight standards (BioVentures). The raw capillary electrophoresis data was processed using Attagraph software (Attagene).

outcome, inactive:
COC(=O)c1ccc(C)cc1C1=NC(C)(C(C)C)C(=O)N1 (stereo not given) (tested in a mixture with another compound), CCc1ccc(O)cc1, O=C1OC[C@H](Cc2cccc(O)c2)[C@H]1Cc1cccc(O)c1, CC1=CC[C@@]23C[C@@H]1C(C)(C)[C@@H]2CC[C@H]3C, C=C(C)C(=O)OCCOC1CC2CC1C1C=CCC21 (stereo not given), NCCNc1cccc2ccccc12, CCN(CCN)c1cccc(C)c1, C=C(C)[C@@H]1CC=C(C)C(=O)C1, CCCCCCC(C)(C)S, CCCCC(CC)COC(=O)c1ccc(O)cc1 (stereo not given), c1ccc(CN(Cc2ccccc2)Cc2ccccc2)cc1, Cc1cc(CCC(=O)OCCOCCOCCOC(=O)CCc2cc(C)c(O)c(C(C)(C)C)c2)cc(C(C)(C)C)c1O, C[C@H]1C[C@@H](O)CC(C)(C)C1, CC1(C)O[C@@H]2[C@@H](CO[C@@]3(COS(N)(=O)=O)OC(C)(C)O[C@@H]23)O1, CCCCC1CCC(O)CC1 (stereo not given), CN(C)CCOc1ccc(/C(=C(/CCCl)c2ccccc2)c2ccccc2)cc1, O=C1c2ccccc2C(=O)c2c(O)ccc(O)c21, C[Si]1(C)O[Si](C)(C)O[Si](C)(C)O1, O=C1OC(=O)c2c(Br)c(Br)c(Br)c(Br)c21, O=C(c1ccccc1)C(O)c1ccccc1 (stereo not given), COc1ccccc1N=Nc1c(S(=O)(=O)O)cc2cc(S(=O)(=O)O)cc(NC(C)=O)c2c1O, N#Cc1cscn1, CCCC1O[C@@H]2C[C@H]3[C@@H]4CCC5=CC(=O)C=C[C@]5(C)[C@H]4[C@@H](O)C[C@]3(C)[C@]2(C(=O)CO)O1 (stereo not given in full), C=C(C)C(=O)OCC(CC)(COC(=O)C(=C)C)COC(=O)C(=C)C, CN(c1nccc(=O)[nH]1)C1CCN(c2nc3ccccc3n2Cc2ccc(F)cc2)CC1, CCCC(C)=O, COC(C)(C)CCCC(C)CC=O (stereo not given), CC=CC=CCOC(=O)C(C)C, COc1cc(CCC(C)=O)ccc1O, C1CCOC1, O=C(O)c1cc(C(=O)O)cc([N+](=O)[O-])c1, Cc1cc(C)nc(NS(=O)(=O)c2ccc(N)cc2)n1, CC(C)(C)OC(=O)c1ccc(O)cc1, O=C(Nc1ccc2c(c1)Cc1ccccc1-2)C(F)(F)F, CCCC(=O)OCCc1ccccc1, O=C1OC2(c3ccccc31)c1ccc(O)c(Br)c1Oc1c2ccc(O)c1Br

AC50, active:
CCC(C)c1cc([N+](=O)[O-])cc([N+](=O)[O-])c1OC(=O)OC(C)C (stereo not given) 27.1 µM, Cc1c(OCC(F)(F)F)ccnc1CS(=O)c1nc2ccccc2[nH]1 (stereo not given) 36.7 µM, COC(=O)Nc1ccc(Cl)c(Cl)c1 79.9 µM, CCCCCCCCCCCC(=O)OCC(O)CO (stereo not given) 132 µM
